Assay [1] has as its target Cytochrome P450 2C9 (Homo sapiens) (UniProt P11712). In words: Cytochrome P450 Family 2 Subfamily C Member 9 (CYP2C9) small molecule antagonists: luciferase reporter qHTS assay (AID 1671198). Note: potency is the fitted concentration of half-maximal effect. The essentials: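 Enzyme-substrate mix preincubated with compound 10 min at room temperature; reaction started with NADPH regeneration solution, 1 h 37C. Luminescent luciferin product read after 20 min detection reagent.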

The target of assay [2] is Cytochrome P450 1A2 (Homo sapiens) (UniProt P05177). In words: Cytochrome P450 Family 1 Subfamily A Member 2 (CYP1A2) small molecule antagonists: luciferase reporter qHTS assay (AID 1671199). Note: potency is the fitted concentration of half-maximal effect. The essentials:
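Human CYP1A2 activity measured with a P450-Glo proluciferin substrate; compounds in DMSO preincubated 10 min at room temperature with enzyme-substrate mix, then NADPH regeneration system added for 1 h. Luciferin detection reagent, 20 min, luminescence read.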

In assay [3] the target is Voltage-gated inwardly rectifying potassium channel KCNH2 (Homo sapiens) (UniProt Q12809). The assay is described as follows: Human Ether-a-go-go-Related Gene (hERG) channel small molecule antagonists: fluorescence cell-based qHTS assay (AID 1671200).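 Note: hERG-expressing U2OS cells given a thallium stimulus after FluxOR II dye loading; series mostly up to about 77 µM.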 The essentials:
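First, 1000 cells per well are seeded and cultured overnight at 37 C. Next, FluxOR II dye is loaded for 1 h at room temperature, protected from light. After 10 more minutes, stimulus is added and fluorescence is read.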

For assay [4], the target named is Cytochrome P450 3A4 (Homo sapiens) (UniProt P08684). The assay is described as follows: Cytochrome P450 Family 3 Subfamily A Member 4 (CYP3A4) small molecule antagonists: luciferase reporter qHTS assay (AID 1671201). Note: potency is the fitted concentration of half-maximal effect. The gist of the method: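 Enzyme and proluciferin substrate are mixed with test chemicals for 10 min, then NADPH regeneration system drives turnover for 1 h at room temperature. A detection reagent halts the reaction; luminescence after 20 min gives relative activity.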

We go through 42 molecules from PubChem BioAssay (Tox21).

Molecules are shown by their SMILES. Results filed as inconclusive are left out. Calls of active or inactive are those of the source. Calls come from the whole dose curve; as a rule, active = well fitted curve in the direction sought with a large enough effect in the repeat runs; inconclusive = weak or mixed curves; inactive = no such curve, though single readings can be large; an effect the other way counts as inactive or inconclusive.
Note: nearly all actives have a fitted effect of over 50% in size.

Cytochrome P450 1A2 (Homo sapiens), sequence (P05177 whole entry, looked up): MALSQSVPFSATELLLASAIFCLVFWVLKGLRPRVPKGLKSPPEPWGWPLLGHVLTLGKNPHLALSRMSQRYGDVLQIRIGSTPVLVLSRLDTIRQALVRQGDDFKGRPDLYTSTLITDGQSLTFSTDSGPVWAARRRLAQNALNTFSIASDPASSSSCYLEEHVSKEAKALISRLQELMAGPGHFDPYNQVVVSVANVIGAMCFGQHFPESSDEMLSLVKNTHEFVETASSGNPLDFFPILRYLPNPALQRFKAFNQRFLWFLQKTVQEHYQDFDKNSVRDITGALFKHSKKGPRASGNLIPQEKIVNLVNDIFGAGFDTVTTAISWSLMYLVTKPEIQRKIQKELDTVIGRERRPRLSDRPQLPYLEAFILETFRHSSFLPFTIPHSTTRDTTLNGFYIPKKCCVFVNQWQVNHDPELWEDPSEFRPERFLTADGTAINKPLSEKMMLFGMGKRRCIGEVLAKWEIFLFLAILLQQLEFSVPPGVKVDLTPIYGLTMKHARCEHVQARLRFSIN
Voltage-gated inwardly rectifying potassium channel KCNH2 (Homo sapiens), sequence (Q12809 whole entry, looked up): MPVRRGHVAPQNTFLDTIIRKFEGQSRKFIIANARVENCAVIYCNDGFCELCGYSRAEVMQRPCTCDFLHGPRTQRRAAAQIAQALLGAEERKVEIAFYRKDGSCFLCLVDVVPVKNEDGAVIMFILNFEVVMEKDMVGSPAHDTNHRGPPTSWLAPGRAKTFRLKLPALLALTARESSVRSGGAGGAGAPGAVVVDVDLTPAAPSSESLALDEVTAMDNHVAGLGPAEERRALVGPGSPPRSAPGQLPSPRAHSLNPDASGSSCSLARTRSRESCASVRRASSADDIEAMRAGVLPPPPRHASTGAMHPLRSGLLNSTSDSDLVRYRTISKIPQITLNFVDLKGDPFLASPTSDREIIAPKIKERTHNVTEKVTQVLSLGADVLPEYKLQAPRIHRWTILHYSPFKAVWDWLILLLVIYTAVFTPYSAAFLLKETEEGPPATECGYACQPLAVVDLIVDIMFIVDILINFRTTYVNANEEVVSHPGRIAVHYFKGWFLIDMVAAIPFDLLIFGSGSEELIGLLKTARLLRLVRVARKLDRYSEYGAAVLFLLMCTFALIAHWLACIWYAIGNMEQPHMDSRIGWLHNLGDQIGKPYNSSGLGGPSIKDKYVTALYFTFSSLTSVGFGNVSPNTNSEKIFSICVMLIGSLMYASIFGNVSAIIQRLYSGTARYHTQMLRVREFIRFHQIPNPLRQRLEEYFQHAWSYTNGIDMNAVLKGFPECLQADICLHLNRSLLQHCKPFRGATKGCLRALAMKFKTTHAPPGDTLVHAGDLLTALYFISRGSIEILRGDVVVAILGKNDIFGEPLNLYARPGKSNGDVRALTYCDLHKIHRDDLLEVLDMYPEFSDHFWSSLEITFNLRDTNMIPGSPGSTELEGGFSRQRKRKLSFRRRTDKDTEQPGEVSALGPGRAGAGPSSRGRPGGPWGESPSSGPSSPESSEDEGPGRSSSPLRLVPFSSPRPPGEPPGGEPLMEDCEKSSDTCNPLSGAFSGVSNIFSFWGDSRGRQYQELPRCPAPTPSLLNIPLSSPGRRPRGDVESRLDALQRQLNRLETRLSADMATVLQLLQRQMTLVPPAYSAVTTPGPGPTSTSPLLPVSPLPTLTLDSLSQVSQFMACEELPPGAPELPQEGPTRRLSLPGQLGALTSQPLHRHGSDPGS
Cytochrome P450 2C9 (Homo sapiens), sequence (P11712 whole entry, looked up): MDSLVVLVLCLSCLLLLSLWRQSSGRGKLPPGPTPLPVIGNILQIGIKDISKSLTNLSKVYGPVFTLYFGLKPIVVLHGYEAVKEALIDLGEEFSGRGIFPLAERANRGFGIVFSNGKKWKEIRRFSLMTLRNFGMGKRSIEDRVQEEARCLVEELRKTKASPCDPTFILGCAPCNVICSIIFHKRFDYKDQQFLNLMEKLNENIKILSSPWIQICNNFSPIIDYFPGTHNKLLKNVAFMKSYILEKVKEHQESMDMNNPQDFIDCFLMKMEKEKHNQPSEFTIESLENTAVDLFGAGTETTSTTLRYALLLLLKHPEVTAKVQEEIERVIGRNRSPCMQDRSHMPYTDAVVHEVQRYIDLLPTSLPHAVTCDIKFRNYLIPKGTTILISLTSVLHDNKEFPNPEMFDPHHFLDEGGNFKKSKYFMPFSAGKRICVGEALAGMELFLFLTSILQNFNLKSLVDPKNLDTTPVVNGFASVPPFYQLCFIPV
Cytochrome P450 3A4 (Homo sapiens), sequence (P08684 whole entry, looked up): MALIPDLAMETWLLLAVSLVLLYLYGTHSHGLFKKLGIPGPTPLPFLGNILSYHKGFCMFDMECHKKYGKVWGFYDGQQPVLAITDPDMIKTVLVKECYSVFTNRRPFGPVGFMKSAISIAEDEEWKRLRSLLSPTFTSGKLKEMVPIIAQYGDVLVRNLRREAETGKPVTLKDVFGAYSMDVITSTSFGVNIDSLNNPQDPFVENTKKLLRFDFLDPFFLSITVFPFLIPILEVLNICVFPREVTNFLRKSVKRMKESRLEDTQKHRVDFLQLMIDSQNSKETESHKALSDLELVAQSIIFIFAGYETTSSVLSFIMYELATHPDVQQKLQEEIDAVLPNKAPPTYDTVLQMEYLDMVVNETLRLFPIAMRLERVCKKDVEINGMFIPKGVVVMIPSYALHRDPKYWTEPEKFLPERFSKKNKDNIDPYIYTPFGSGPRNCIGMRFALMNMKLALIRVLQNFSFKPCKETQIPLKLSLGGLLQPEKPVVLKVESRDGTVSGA

As to `C=COCC1CCC(COC=C)CC1` (stereo not drawn), the Potency result in assay [1], in assay [2] and in assay [3] was “inactive” in each case.
With `CCC(C(=O)NC(=O)NC(C)=O)c1ccccc1` (stereo not drawn), the Potency result in assay [1], in assay [2] and in assay [3] was “inactive” in each case.
As for `O=[N+]([O-])c1cncn1CCN1CCOCC1`, the Potency result in assay [1], in assay [2] and in assay [3] was “inactive” each time.
Consider `Cc1cccc(C)c1NC(=O)CC12CCCN1CCC2`, for which the Potency entry in assay [1] and in assay [2] was “inactive” in each case.
As for `Cc1nc(C2CCCCC2)c(-c2ccc(S(N)(=O)=O)c(F)c2)o1`, the Potency in assay [1] is 3.47 µM (active). Besides, the Potency entry in assay [2] and in assay [3] was “inactive” throughout.
For `CCN1C=CN(C)C1C` (stereo not drawn), the Potency result in assay [1], in assay [2] and in assay [3] was “inactive” in each case.
As to `CCCc1ncc(C[n+]2ccccc2C)c(N)n1`, the Potency entry in assay [1], in assay [2] and in assay [3] was “inactive” each time.
Turning to `NC(=O)N1c2ccccc2CC(=O)c2ccccc21`, the Potency entry in assay [1] and in assay [3] was “inactive” each time. Besides, in assay [2], the Potency was 3.23 µM (active).
Consider `O=C1c2ccccc2C(=O)c2cc(O)ccc21`, for which the Potency in assay [1] was 25.2 µM (active); in assay [2], 7.11 µM (active). Besides, the Potency result in assay [3] was “inactive”.
On the same counts, the results for `COc1cc(C(=O)NCc2ccc(OCCN(C)C)cc2)cc(OC)c1OC` are “inactive”, “inactive” and “inactive”.
`COC(=O)Nc1ccc(Cl)c(Cl)c1`: the results for the Potency in assay [1] and in assay [2] were 70.6 µM (active) and 5.61 µM (active), respectively. Also, the Potency entry in assay [3] is “inactive”.
Regarding `CO[C@@]1(NC(=O)C(C(=O)O)c2ccc(O)cc2)C(=O)N2C(C(=O)O)=C(CSc3nnnn3C)CO[C@@H]21` (stereo partly drawn), the Potency result in assay [1], in assay [2], in assay [3] and in assay [4] was “inactive” in each case.
On to `CCCO[Si](OCCC)(OCCC)OCCC`, for which the Potency result in assay [1] and in assay [3] was “inactive” in each case.
For `CCCCS(=O)(=O)N[C@@H](Cc1ccc(OCCCCC2CCNCC2)cc1)C(=O)O`, the Potency entry in assay [1], in assay [2], in assay [3] and in assay [4] was “inactive” throughout.
As to `CC(C#N)(CCC(=O)O)N=NC(C)(C#N)CCC(=O)O` (stereo not drawn), the Potency entry in assay [1], in assay [2], in assay [3] and in assay [4] was “inactive” each time.
For `C=CC(=O)OCCCl`, the Potency result in assay [1], in assay [3] and in assay [4] was “inactive” each time. For the same molecule, the Potency in assay [2] is 40.8 µM (active).
With `CCC(=O)OCc1ccccc1`, the Potency result in assay [1], in assay [2], in assay [3] and in assay [4] was “inactive” throughout.
For `CCN(C=O)CC`, the Potency result in assay [1], in assay [2], in assay [3] and in assay [4] was “inactive” each time.
For `C=CCCC(=O)O`, the Potency result in assay [1], in assay [2], in assay [3] and in assay [4] was “inactive” each time.
For the molecule `CC1=CC(=O)[C@H]2C[C@@H]1C2(C)C`, the Potency result in assay [1], in assay [2], in assay [3] and in assay [4] was “inactive” in each case.
For the molecule `CN1[C@@H]2CC[C@H]1CC(OC(=O)C(O)c1ccccc1)C2` (stereo partly drawn), the Potency entry in assay [1], in assay [2], in assay [3] and in assay [4] was “inactive” in each case.
As to `O=C(CO)[C@@H](O)[C@H](O)[C@@H](O)CO`, the Potency result in assay [1], in assay [2], in assay [3] and in assay [4] was “inactive” throughout.
Consider `COc1ccccc1OCC1CNC(=O)O1` (stereo not drawn), for which the Potency entry in assay [1], in assay [2], in assay [3] and in assay [4] was “inactive” throughout.
In the case of `OCCCCCO`, the Potency entry in assay [1], in assay [2], in assay [3] and in assay [4] was “inactive” throughout.
As for `N[C@H](C(=O)O)[C@@H](O)c1ccc(O)c(O)c1`, the Potency result in assay [1], in assay [2], in assay [3] and in assay [4] was “inactive” throughout.
Regarding `CC(CO)(CO)[N+](=O)[O-]`, the Potency entry in assay [1], in assay [2], in assay [3] and in assay [4] was “inactive” throughout.
Consider `CC(C)(C)OC(=O)c1cccc(N)c1`, for which the Potency in assay [1] was 32.6 µM (active); in assay [2] it was 7.29 µM (active); in assay [4] it was 16.3 µM (active). Also, in assay [3], the Potency result was “inactive”.
On the same counts, the results for `O=C(O)CCSCCC(=O)O` are “inactive”, “inactive”, “inactive” and “inactive”.
For `O=C(O)CCCC[P+](c1ccccc1)(c1ccccc1)c1ccccc1`, the Potency entry in assay [1] and in assay [3] was “inactive” each time.
On to `CC12CCC(C(=O)C1=O)C2(C)C` (stereo not drawn), for which the Potency entry in assay [1] and in assay [3] was “inactive” in each case.
Take `CN(C)C(=O)Oc1ccc[n+](C)c1`: the Potency result in assay [1], in assay [2], in assay [3] and in assay [4] was “inactive” throughout.
In the case of `[Ca+2]`, the Potency entry in assay [1], in assay [2], in assay [3] and in assay [4] was “inactive” in each case.
Turning to `Cc1coc2ccccc2c1=O`, the Potency entry in assay [1], in assay [3] and in assay [4] was “inactive” in each case. Moreover, in assay [2], the Potency was 15.5 µM (active).
With `CC1CCC(CO)CC1` (stereo not drawn), the Potency result in assay [1], in assay [2], in assay [3] and in assay [4] was “inactive” each time.
For the molecule `CC(C)(C)c1ccc(-c2ccc(C(C)(C)C)cc2)cc1`, the Potency entry in assay [1], in assay [2], in assay [3] and in assay [4] was “inactive” throughout.
On to `CC1=NN(c2cccc(S(=O)(=O)O)c2)C(=O)C1`, for which the Potency result in assay [1], in assay [3] and in assay [4] was “inactive” each time. In addition, the Potency in assay [2] is 44.8 µM (active).
Take `CCCC(=O)O[C@]1(C(=O)CC)CC[C@H]2[C@@H]3CCC4=CC(=O)CC[C@]4(C)[C@H]3[C@@H](O)C[C@@]21C`: the Potency in assay [1] was 15.5 µM (active). For the same molecule, in assay [3], the Potency result was “inactive”.
With `O=S(=O)(O)c1cccc2c(S(=O)(=O)O)cccc12`, the Potency in assay [1] is 70.9 µM (active); in assay [2], 79.5 µM (active). In addition, the Potency entry in assay [3] and in assay [4] was “inactive” in each case.
Take `CC(C)(C#N)Nc1nc(Cl)nc(NC2CC2)n1`: the Potency result in assay [1] and in assay [3] was “inactive” each time. In addition, the Potency in assay [2] was 39.9 µM (active); in assay [4], 20 µM (active).
For `CCOC(=O)c1ccccc1`, the Potency result in assay [1], in assay [2], in assay [3] and in assay [4] was “inactive” each time.
Turning to `CC(C)(N)C#N`, the Potency result in assay [1], in assay [2], in assay [3] and in assay [4] was “inactive” each time.
In the case of `CCCCCC(C)N` (stereo not drawn), the Potency entry in assay [1], in assay [2], in assay [3] and in assay [4] was “inactive” each time.
